Laboratory results from PubChem BioAssay (NCI).
Values joined by “and” are separate entries in the source; they are usually repeats but may differ in a detail not shown here. Identical values can stand only once. About 83,000 compounds went through this panel and 20% of them were active in at least one assay; those are over-represented in the sample as a whole.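 Cells were grown in 96-well plates and exposed to the test compound at a single concentration for 48 hours; results are reported as percent growth, with values below 10 considered active.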 Active and inactive are the calls of the source.

What follows are molecules tested on HL-60(TB) leukemia (assay: NCI-60 one-dose screen, 48 h (100 = growth as untreated, 0 = no growth, -100 = all killed)). Settings: 10 µM unless noted.
For `CCNC(=O)c1[nH]cc(-c2ccccc2)c1-c1cc(OC)c2c(c1OC)OCO2`, the growth was 94.7% (inactive). In the case of `COc1ccccc1NC(=O)c1sc2nc3c(cc2c1N)C(=O)CCC3`, the growth is reported as 98.6% (inactive). For `O=c1cc(-c2ccccc2)oc2cc(OCc3cn(Cc4ccc(F)cc4)nn3)cc(O)c12`, the growth was 104% [100 µM] (inactive). For `O=C(CCN1CCCC1)Nc1ccc2c(NCc3ccc(F)cc3)c3ccccc3nc2c1`, the growth was -47.3% (active). In the case of `FC(F)(F)c1cccc(-c2[nH]ncc2-c2nnnn2-c2ccccc2)c1`, the growth is reported as 3.68% (active). `Brc1c(-c2ccncc2)nc2n1CCS2` was tested, and the growth was 44.4% (inactive). With `Fc1ccc(Nc2nc3nonc3nc2Nc2ccc(F)cc2)cc1` the growth was -17.6% (active). For `OCc1nnn(-c2ccccc2)c1CO`, the growth was 89.1% (inactive). In the case of `CCOC(=O)c1c(C)oc(C)c(C(=O)OCC)c1=O`, the growth is reported as 247% (inactive) and 61.2% (inactive). For `CCN1C(=O)N(CC)C2C1NN=c1s/c(=C3\C(=O)N(C(C)C)c4ccccc43)c(=O)n12` (stereo not given), the growth was -22.6% (active). `CCCc1c(C)c2sc(=O)[nH]c2[nH]c1=O` was tested, and the growth was 101% (inactive). With `Fc1cc(C2=NNC(c3ccc[nH]3)C2)ccc1-n1ccc(C(F)(F)F)n1` (stereo not given) the growth was 55.3% (inactive). For `CN(C)C(=N)N=C(N)N`, the growth was 98.3% (inactive) and 145% (inactive). `COc1ccc(-c2nsc3c2NC(=O)CC3c2cccc(Cl)c2)cc1` (stereo not given) was tested, and the growth was -19.2% (active). In the case of `Cn1c2c(cc(S(=O)(=O)c3ccccc3)c1=O)CCc1c-2cnn1-c1ccccc1Cl`, the growth is reported as 95.3% (inactive). With `CC(C)(C)Nc1c(-c2cccs2)nc2ncccn12` the growth was 66.6% (inactive). With `c1ccc(N2N=C(c3cccc(Nc4ccncc4)c3)CC2c2ccc3c(c2)OCO3)cc1` (stereo not given) the growth was -21.1% (active). For `CC1=C/C(O)CC(=O)Cc2nc(co2)C(=O)N2CCC=C2C(=O)OC(C(C)C)C(C)/C=C\C(=O)NC/C=C\1` (stereo not given), the growth was 56.4% (inactive). For `COC(=O)Nc1nc2ccc(C(=O)c3ccccc3)cc2[nH]1`, the growth was 7.13% (active) and -59.3% (active) and -3.38% (active). With `Cc1ccc(/C=C2\SC(=S)N(CC(=O)NCCCN3CCOCC3)C2=O)cc1` the growth was 99.4% (inactive). `S=C(NCc1ccc2c(c1)OCO2)N1CCN(c2ncnc3c2oc2ccccc23)CC1` was tested, and the growth was 19.7% (inactive). In the case of `CN(C)c1ncnc2c1nnn2C1OC(CO)C(O)C1O` (stereo not given), the growth is reported as 4.4% (active). In the case of `COc1cc(OC)cc(-c2ccc(-c3ccc(C(=N)N)cn3)o2)c1`, the growth is reported as -65.7% (active). `NS(=O)(=O)c1ccc(C2C3=C(CCCC3=O)OC3=C2C(=O)c2ccccc2C3=O)cc1` (stereo not given) was tested, and the growth was -40.5% (active). With `O=C(N/N=C/c1ccc2c(c1)OCO2)c1ccncc1` the growth was 115% (inactive) and 225% (inactive). `N#Cc1c(-c2ccc(C(F)(F)F)cc2)cc(N2CC(O)C2)n2c1nc1ccccc12` was tested, and the growth was 118% (inactive). With `CS(=O)(=O)c1ccc(-c2cnn3ccc(-c4cccc(S(=O)(=O)C5CC5)c4)nc23)cc1` the growth was 24.3% (inactive). `O=C1OC2(c3ccccc31)c1ccc(O)c(O)c1Oc1c2ccc(O)c1O` was tested, and the growth was 98.6% (inactive) and 117% (inactive). In the case of `Cc1cccc(NC(=O)N/C(N)=N/c2nc(C)c(C)s2)c1`, the growth is reported as 19.5% (inactive). In the case of `CCN(CC)Cc1cc2[nH]c3c4ccc(Cl)cc4ncc3c2cc1OC`, the growth is reported as -72.1% (active) and 94.6% (inactive). `N#Cc1nnn(-c2ccc(S(N)(=O)=O)cc2)c1NCC(=O)c1ccccc1` was tested, and the growth was 88.4% (inactive). For `Cc1[nH]n(C(=O)c2ccncc2)c(=O)c1N=Nc1ccc(F)c(Cl)c1`, the growth was 36.5% (inactive). For `COc1ccc(CNC(=O)[C@H](O)[C@@H](N)Cc2ccccc2)cc1`, the growth was 102% (inactive). `CC(C)(C)NC(=O)C(OC(=O)C1CCc2cc(F)ccc2O1)c1ccccc1Cl` (stereo not given) was tested, and the growth was 103% (inactive). For `COc1ccc(/C=C/C(=O)c2ccc(Nc3ccnc4cc(Cl)ccc34)cc2)cc1`, the growth was 17.5% (inactive). In the case of `Nc1nc2c(nnn2C2CC(O)C(CO)O2)c(=O)[nH]1` (stereo not given), the growth is reported as 28.4% (inactive). With `O=C(O)C1CSC(c2ccccc2)N1` (stereo not given) the growth was 128% (inactive). `CCCCOc1ccc(/C=N/Nc2cc(C)nc3ccc(Cl)cc23)cc1` was tested, and the growth was -30.2% (active). `Cc1ccc(F)c(NC(=O)Nc2ccc(-c3cccc4[nH]nc(N)c34)cc2)c1` was tested, and the growth was 7.97% (active). With `O=C1C2C3C=CC(O3)C2C(=O)N1Nc1ccccc1` (stereo not given) the growth was 102% (inactive).
